Where “and” joins values, the source holds several entries; their conditions need not be identical. Equal entries are not always repeated. The campaign covered roughly 5,500 compounds. About 2,000 (36%) were called active. Another 18% or so got no clear call; they are omitted. Rule as the data show it: active = normalized growth mostly below about 0.91 (no sharp cut-off); inconclusive = no clear call, values can overlap the other calls; inactive = mostly above about 0.92. Some of the results follow.
Experiment: chemical genetic growth profiling, strain panel (AID 1159580);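 also: tested at 20 µM; growth read once vehicle control cultures reached saturation at 30 °C; 1 = growth at the plate median or of vehicle wells; lower values mean less growth of the strain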
Settings: S. cerevisiae deletion strains, growth OD

Measured: normalized growth

N[C@H](Cc1ccccc1)C(=O)O
inactive: locus YAL013W, strain DEP1, active compounds read low 1.02 | locus YAL021C, strain ccr4, active compounds read low 1.01 | locus YAL026C, strain drs2, active compounds read low 1 | locus YAL030W, strain snc1, active compounds read low 1.01 | locus YBL061C, strain skt5, active compounds read low 1 | locus YBR009C, strain hhf1, active compounds read low 0.968 | locus YBR021W, strain FUR4, active compounds read low 0.98 | locus YBR023C, strain chs3, active compounds read low 1.01 | locus YBR171W, strain sec66, active compounds read low 0.99 | locus YBR229C, strain ROT2, active compounds read low 1.01 | locus YBR231C, strain swc5, active compounds read low 0.971 | locus YBR279W, strain paf1, active compounds read low 0.999 | locus YCL011C, strain gbp2, active compounds read low 1 | locus YCL016C, strain dcc1, active compounds read low 1.03 | locus YCL029C, strain bik1, active compounds read low 1 | locus YCL069W, strain vba3, active compounds read low 0.988 | locus YCR088W, strain abp1, active compounds read low 0.987 | locus YDL005C, strain med2, active compounds read low 0.997 | locus YDL035C, strain GPR1, active compounds read low 1.02 | locus YDL040C, strain nat1, active compounds read low 1 | locus YDL074C, strain BRE1, active compounds read low 1.05 | locus YDL101C, strain DUN1, active compounds read low 1.01 | locus YDL134C, strain PPH21, active compounds read low 1.01 | locus YDL185W, strain tfp1, active compounds read low 1 | locus YDL192W, strain arf1, active compounds read low 1.01 | locus YDR001C, strain nth1, active compounds read low 0.987 | locus YDR069C, strain doa4, active compounds read low 0.997 | locus YDR101C, strain arx1, active compounds read low 1.01 | locus YDR137W, strain rgp1, active compounds read low 0.982 | locus YDR150W, strain NUM1, active compounds read low 1.02 | locus YDR159W, strain sac3, active compounds read low 0.935 | locus YDR162C, strain NBP2, active compounds read low 1.02 | locus YDR195W, strain ref2 0.961 | locus YDR297W, strain sur2, active compounds read low 1 | locus YDR318W, strain mcm21, active compounds read low 0.993 | locus YDR334W, strain swr1, active compounds read low 0.946 | locus YDR335W, strain msn5, active compounds read low 0.994 | locus YDR388W, active compounds read low 1.01 | locus YDR392W, strain spt3, active compounds read low 0.965 | locus YDR502C, strain sam2, active compounds read low 1 | locus YEL003W, strain gim4, active compounds read low 0.983 | locus YEL037C, strain rad23, active compounds read low 0.976 | locus YEL061C, strain CIN8 (second series), active compounds read low 0.962 | locus YEL061C, strain CIN8, active compounds read low 1.01 | locus YER015W, strain faa2, active compounds read low 0.993 | locus YER016W, strain bim1, active compounds read low 1.02 | locus YER110C, active compounds read low 1 | locus YER111C, strain swi4, active compounds read low 0.999 | locus YER155C, strain BEM2 (second series), active compounds read low 0.99 | locus YER155C, strain BEM2, active compounds read low 1 | locus YER167W, strain BCK2, active compounds read low 1.01 | locus YFR010W, strain ubp6, active compounds read low 0.942 | locus YGL078C, strain dbp3, active compounds read low 1.02 | locus YGL086W, strain mad1, active compounds read low 1.01 | locus YGL167C, strain pmr1, active compounds read low 0.983 | locus YGL173C, strain kem1, active compounds read low 0.97 | locus YGL227W, strain vid30, active compounds read low 0.98 | locus YGL240W, strain doc1, active compounds read low 0.955 | locus YGL248W, strain PDE1, active compounds read low 1 | locus YGL253W, strain hxk2, active compounds read low 1 | locus YGR078C, strain PAC10, active compounds read low 1.05 | locus YGR135W, strain pre9, active compounds read low 1 | locus YGR229C, strain SMI1, active compounds read low 1.03 | locus YGR252W, strain gcn5, active compounds read low 0.935 | locus YHR013C, strain ard1, active compounds read low 1 | locus YHR027C, strain rpn1, active compounds read low 0.996 | locus YHR030C, strain SLT2, active compounds read low 1.02 and 1.05 | locus YHR079C, strain IRE1 (second series), active compounds read low 1.01 | locus YHR079C, strain IRE1, active compounds read low 1.06 | locus YHR094C, strain hxt1, active compounds read low 1 | locus YHR129C, strain ARP1, active compounds read low 1.01 | locus YHR142W, strain chs7, active compounds read low 0.992 | locus YHR200W, strain rpn10, active compounds read low 1 | locus YIL066C, strain RNR3, active compounds read low 1.02 | locus YIL073C, strain SPO22, active compounds read low 1.04 | locus YIL125W, strain kgd1, active compounds read low 0.994 | locus YIR030C, strain dcg1, active compounds read low 1.02 | locus YJL092W, strain hpr5, active compounds read low 1 | locus YJL095W, strain BCK1 (second series), active compounds read low 0.996 | locus YJL095W, strain BCK1, active compounds read low 1.02 and 1.05 | locus YJL115W, strain asf1, active compounds read low 0.979 | locus YJL129C, strain trk1, active compounds read low 1 | locus YJL134W, strain LCB3, active compounds read low 1.01 | locus YJL154C, strain vps35, active compounds read low 0.977 | locus YJL164C, strain tpk1, active compounds read low 0.979 | locus YJL166W, strain qcr8, active compounds read low 0.981 | locus YJL168C, strain set2, active compounds read low 0.992 | locus YJL187C, strain SWE1 (second series), active compounds read low 1.02 | locus YJL187C, strain SWE1, active compounds read low 1.02

— PubChem BioAssay AID1159580 (chemical genetic matrix, 2015)
